Bioassay records as filed in PubChem BioAssay.
MITF TRPM1 HTS: activators of MITF-driven TRPM1 promoter reporter, primary screen, cell-based, SK-MEL-5, luciferase, single point | SK-MEL-5 TRPM1-promoter luciferase, 24 h; % of positive control, neutral wells = 0 | activation, % at 12.5 µM | 0.75% of 300,000 active;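 active means mean activation of at least 80% with every replicate also reaching 80%; inconclusive means mean reaches 80% but some replicate falls short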;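 further: 0% = neutral control wells and 100% = parthenolide positive control wells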
PHOSPHO1 inh: PubChem AID 1565; 1.1% of 290,000 active; recombinant PHOSPHO1, absorbance phosphatase assay; inhibition, % at 13.3 µM; in the data active means inhibition above about 60%
A3A deaminase: APOBEC3A ssDNA deaminase inhibitors, primary screen, selectivity assay for APOBEC3G inhibitor project, biochemical, FAM/TAMRA oligo cleavage fluorescence. inhibition, % at 20 µM. 0.41% of 330,000 active. recombinant A3A, FAM/TAMRA ssDNA deamination fluorescence. DNA dC->dU-editing enzyme APOBEC-3A (Homo sapiens), P31941;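 active means at least 40% inhibition at 20 µM here, with at most 30% in a related deaminase screen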;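 further: plate controls were A3A with DMSO for no effect and wells lacking A3A enzyme for full effect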
Target sequence (P31941 whole entry, looked up): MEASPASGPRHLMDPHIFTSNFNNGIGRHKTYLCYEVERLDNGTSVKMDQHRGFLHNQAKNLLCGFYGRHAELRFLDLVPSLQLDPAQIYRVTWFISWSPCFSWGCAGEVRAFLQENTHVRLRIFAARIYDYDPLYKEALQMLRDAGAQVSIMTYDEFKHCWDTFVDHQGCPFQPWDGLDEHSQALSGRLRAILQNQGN
esBAF inh: Bmi1 luciferase reporter increase in mESCs, primary screen, esBAF inhibitor project, mouse ES cells, Bmi1 luciferase knock-in, single point. reporter increase, % at 12.5 µM. AID 602393, 2012. 2% of 350,000 active. 24 h; 100% = twice the neutral-well signal; in the data active means activation above about 40%; inconclusive means no clear call, values can overlap the other calls;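 further: 0% = median of the plate's neutral control wells and 100% = double that signal; a rise in the Bmi1 reporter signal indicates esBAF inhibition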
A3G deaminase: APOBEC3G DNA deaminase inhibitors, primary screen, biochemical, fluorescence, single-stranded DNA substrate, uHTS; DNA dC->dU-editing enzyme APOBEC-3G (Homo sapiens), Q9HC16; recombinant A3G, ssDNA deamination FAM/TAMRA fluorescence; inhibition, % at 20 µM; 0.28% of 330,000 active;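 active means inhibition of at least 40% at 20 µM, with no more than 30% in the related APOBEC3A deaminase screen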;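 further: plate controls were DMSO wells with A3G for no effect and wells lacking A3G enzyme for full effect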
Target sequence (Q9HC16 whole entry, looked up): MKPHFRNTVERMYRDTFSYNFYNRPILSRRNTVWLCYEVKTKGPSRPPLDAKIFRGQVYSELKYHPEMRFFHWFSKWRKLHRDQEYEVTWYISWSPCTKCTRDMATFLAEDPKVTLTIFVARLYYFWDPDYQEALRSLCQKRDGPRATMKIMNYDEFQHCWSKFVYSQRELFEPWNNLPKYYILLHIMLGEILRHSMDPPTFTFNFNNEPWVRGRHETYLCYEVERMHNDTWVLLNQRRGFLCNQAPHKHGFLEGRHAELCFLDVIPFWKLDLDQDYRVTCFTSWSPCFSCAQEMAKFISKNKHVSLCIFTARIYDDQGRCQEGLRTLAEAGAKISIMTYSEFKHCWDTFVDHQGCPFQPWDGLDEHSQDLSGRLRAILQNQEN
Wnt bcat act: Wnt/beta-catenin pathway activators, primary screen, cell-based, plate reader, single point | Wnt/beta-catenin reporter cell assay, activator | activation, % at 9.35 µM | 1.2% of 300,000 active; in the data active means activation above about 30%, passing the limit was not always enough; inconclusive means no clear call, values can overlap the other calls;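 further: 0% = neutral control wells and 100% = positive control wells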
* = called active by the depositor; u = inconclusive; x = no result given. Compounds with a hit are over-represented: about 3.6% of the library has one in this group of screens.

SMILES	MITF TRPM1 HTS	PHOSPHO1 inh	A3A deaminase	esBAF inh	A3G deaminase	Wnt bcat act
COc1ccc(NC(=O)N(C)C[C@@H]2OCCCC[C@@H](C)Oc3ccc(NC(=O)NC4CCCCC4)cc3C(=O)N([C@H](C)CO)C[C@H]2C)cc1	x	x	x	13	x	x
COc1ccccc1N1CCN(/N=C/c2cccc(Cl)c2)CC1	x	47	-6	100*	-8	42*
O=C(Nc1nc(-c2cccs2)cs1)C1=COCCO1	63	-5	0	x	-1	-7
CCSc1nnc(-c2ccc(Cl)cc2Cl)o1	63	-11	-4	30	-8	x
O=C(Nc1ccc2c(c1)[C@@H]1C[C@@H](CC(=O)N3CCCCC3)O[C@H](CO)[C@@H]1O2)Nc1ccccc1F	x	x	x	6	x	x
Cc1cc(NC2CCCC2)n2nc(C)c(-c3ccccc3)c2n1	100*	29	-4	u	-7	6
Cc1cccc(N2CCN(C(=O)Cn3sc4nc(C)cc(C)c4c3=O)CC2C)c1 (stereo unspecified)	-5	15	-4	6	53*	x
C=CCc1c(C)nc2c(-c3ccccc3)cnn2c1N1CCOCC1	76	x	x	84*	x	40*
COc1cccc(S(=O)(=O)N[C@@H]2CC[C@H](CC(=O)NCc3ccc(F)cc3)O[C@H]2CO)c1	x	x	x	2	x	x
CC(C)CC(=O)Nc1ccc2nn(-c3ccccc3)nc2c1	99*	16	-6	x	-9	u
Cc1cc(C)cc(Oc2coc3cc(OC(=O)c4cccnc4)ccc3c2=O)c1	-2	-17	2	x	-6	-1
COc1ccc(/C=C/c2nc(-c3ccccc3O)n(-c3ccccc3)n2)cc1	18	3	5	2	-1	-1
O=C(C[C@@H]1C=C[C@@H](NC(=O)c2cccc(F)c2)[C@@H](CO)O1)NCCN1CCCC1	x	x	x	3	x	x
c1ccc(Cc2noc(CN3CCC(CN4CCOCC4)CC3)n2)cc1	7	61*	1	2	-9	-1
C[C@H](CO)N1C[C@H](C)[C@H](CN(C)Cc2ccncc2)Oc2ccc(NS(=O)(=O)c3cccs3)cc2CC1=O	x	x	x	0	x	x
Cc1c(/C=C/C(=O)c2cccs2)cnn1C	50	3	-1	33	0	57*
Cc1ccc(S(=O)(=O)Nc2ccc3c(c2)C(=O)N([C@H](C)CO)C[C@@H](C)[C@H](CN(C)Cc2ccc(Cl)c(Cl)c2)O3)cc1	x	x	x	3	x	x
Cc1c(C(=O)Nc2cccnc2)oc2ccc(Br)cc12	x	18	-5	60*	-2	1
CCOC(=O)N1CCC(NC(=O)c2oc3c(F)cccc3c2C)CC1	44	22	-2	50*	-2	13
C[C@@H]1CN([C@H](C)CO)C(=O)c2cccc(NC(=O)Nc3ccc(C(F)(F)F)cc3)c2O[C@@H]1CN(C)S(=O)(=O)c1ccc(Cl)cc1	x	x	x	11	x	x
Cc1ccc(-c2n[nH]c(Cc3ccccc3)n2)cc1	u	58	-4	54*	-7	0
O=S(=O)(NCc1nc2ccccc2[nH]1)c1ccccc1	9	73*	-1	-4	-7	1
O=c1[nH]c(-c2ccccc2)nnc1-c1ccccc1	32	28	0	25	-4	32*
COc1ccc(NC(=O)Nc2cccc3c2O[C@H](CN(C)C(=O)NC(C)C)[C@H](C)CN([C@@H](C)CO)C3=O)cc1	x	x	x	9	x	x
C[C@@H]1CN([C@@H](C)CO)C(=O)Cc2cc(NC(=O)Nc3cccc4ccccc34)ccc2O[C@@H]1CN(C)S(=O)(=O)c1ccc(F)cc1	x	x	x	2	x	x
SMILES	MITF TRPM1 HTS	PHOSPHO1 inh	A3A deaminase	esBAF inh	A3G deaminase	Wnt bcat act
COc1cc(NC(=O)c2ccc3snnc3c2)cc(OC)c1	59	22	-1	47*	-7	23
CN1CCN(C(=O)C[C@H]2CC[C@H]3[C@@H](COC[C@@H](O)CN3C(=O)Nc3ccc4c(c3)OCO4)O2)CC1	x	x	x	21	x	x
O=C(Nc1nc2ccccc2[nH]1)c1cc(F)cc(F)c1	50	15	4	-2	0	22
Cc1ccc(S(=O)(=O)N(C)C[C@@H]2OCCCC[C@H](C)Oc3ccc(N(C)C)cc3C(=O)N([C@@H](C)CO)C[C@H]2C)cc1	x	x	x	-1	x	x
Oc1cccc2ccc(/C=C/c3ccccc3Cl)nc12	4	38	-1	18	-4	21
CN(C)C(=O)c1ccc(-c2cc(C(F)(F)F)nn2C)s1	x	46	-4	x	5	33*
CC(=O)c1ccc(NCC(=O)N2CCN(c3ccccc3)CC2)cc1	-1	98*	19	5	-1	-3
CCOC(=O)c1cnc(-c2ccccc2)nc1N(C)C	31	20	2	75*	5	x
c1ccc(-c2cn(C[C@H]3CC[C@@H]([C@@H]4CC[C@H](Cn5cc(-c6ccccc6)nn5)O4)O3)nn2)cc1	0	31	2	2	7	-4
COc1ccc(-c2nnc(SC3CCOC3=O)n2C2CCCCC2)cc1OC (stereo unspecified)	7	75*	2	-3	-5	x
COc1ccc(NC(=O)N(C)C[C@H]2Oc3ccc(N(C)C)cc3CC(=O)N([C@H](C)CO)C[C@H]2C)cc1	x	x	x	3	x	x
O=C(C[C@H]1CC[C@@H]2[C@H](COC[C@@H](O)CN2C(=O)c2cnccn2)O1)NCc1ccc(F)cc1	x	x	x	-3	x	x
COc1ccc(-c2csc(Nc3ccccc3)n2)cc1	65	47	2	x	-12	16
Cc1noc(C)c1NC(=O)Nc1cccc2c1O[C@H](CN(C)Cc1ccc(Cl)c(Cl)c1)[C@H](C)CN([C@@H](C)CO)C2=O	x	x	x	1	x	x
CCOC(=O)c1c(C)oc2c1c(C(c1ccccc1)N1CCOCC1)c(O)c1ccccc12 (stereo unspecified)	68	42	3	47*	5	40*
Cc1cc2c(cc1C)CN(c1ccccc1)C2	96*	32	-2	48*	1	49*
COc1ccc(Nc2cc(C(=O)NCCCN3CCN(C)CC3)c3ccccc3n2)c(OC)c1	20	67*	0	10	1	-2
O=C(O)CN1C(=O)/C(=C/C=C/c2ccccc2)SC1=S	4	19	3	x	3	49*
NC(=O)c1cc(-c2csc(-c3cccnc3)n2)ccc1O	36	-4	-4	26	-1	10
Nc1ccc(N=Nc2ccccc2O)c(N)c1	x	x	0	x	-2	49*
COc1ccc(C(=O)/C=C/c2ccc(OC)cc2OC)c(O)c1	93*	48	-4	88*	-5	1
O=c1c2ccccc2ncn1CCOc1ccccc1[N+](=O)[O-]	54	-27	2	67*	-5	4
O=C(COc1ccc(F)c(Cl)c1)N1CCN(c2ccccn2)CC1	13	41	1	x	-4	0
C[C@@H]1CN([C@@H](C)CO)C(=O)c2cc(NC(=O)c3ccncc3)ccc2O[C@H]1CN(C)S(=O)(=O)c1cccs1	x	x	x	-1	x	x
